# Laboratory results: PubChem BioAssay (NCI)
# The panel holds about 83,000 compounds, 20% with a hit somewhere; the sample as a whole holds those more often.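 Activity criterion: percent growth below 10, measured after cells in 96-well plates were exposed to a single compound concentration for 48 hours.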 Values without a mark were called inactive. Active and inactive are the calls of the source.
# Key:
# Experiment in all cases: NCI-60 one-dose screen, 48 h (100 = growth as untreated, 0 = no growth, -100 = all killed)
# Conditions in all cases: 10 µM unless noted
# NCI-H23 lung = test system: NCI-H23 lung
# NCI-H226 lung = test system: NCI-H226 lung
# NCI-H322M lung = test system: NCI-H322M lung
# HOP-62 NSCLC = test system: HOP-62 NSCLC
# NCI-H460 lung = test system: NCI-H460 lung
# HOP-92 NSCLC = test system: HOP-92 NSCLC
# NCI-H522 lung = test system: NCI-H522 lung
# A549/ATCC NSCLC = test system: A549/ATCC NSCLC
# 786-0 renal = test system: 786-0 renal
# COLO 205 colon = test system: COLO 205 colon
# DU-145 prostate = test system: DU-145 prostate
# K-562 leukemia = test system: K-562 leukemia
# MALME-3M melanoma = test system: MALME-3M melanoma
# MDA-MB-231 breast = test system: MDA-MB-231 breast
# RXF 393 renal = test system: RXF 393 renal
# SF-268 CNS = test system: SF-268 CNS
# SF-295 CNS = test system: SF-295 CNS
# SF-539 CNS = test system: SF-539 CNS
# UACC-257 melanoma = test system: UACC-257 melanoma
# M14 melanoma = test system: M14 melanoma
SMILES,growth (NCI-H23 lung),growth (NCI-H226 lung),growth (NCI-H322M lung),growth (HOP-62 NSCLC),growth (NCI-H460 lung),growth (HOP-92 NSCLC),growth (NCI-H522 lung),growth (A549/ATCC NSCLC),growth (786-0 renal),growth (COLO 205 colon),growth (DU-145 prostate),growth (K-562 leukemia),growth (MALME-3M melanoma),growth (MDA-MB-231 breast),growth (RXF 393 renal),growth (SF-268 CNS),growth (SF-295 CNS),growth (SF-539 CNS),growth (UACC-257 melanoma),growth (M14 melanoma)
CCc1ccc(Oc2cn[nH]c2-c2ccc(OCCc3ccc(F)cc3)cc2O)cc1,92.8%,96.7%,98.6%,114%,94.8%,83.2%,-36.5% (active),66.9%,99.7%,108%,90.5%,100%,95.1%,85%,111%,88.9%,99.2%,106%,93.3%,83.1%
Cc1ccc2c(n1)C(=O)c1[nH]c3ccccc3c1C2=O,-33.8% (active),55.7%,31.8%,39.5%,-50.6% (active),78%,59.7%,-14.4% (active),78.1%,23.9%,-86.1% (active),44.9%,-80.4% (active),32.1%,62.7%,66.3%,0.15% (active),43%,13.7%,-39.9% (active)
COC(=O)c1c2c(c(C)[n+]([O-])c1C)C(=O)C=C(NCc1ccc(OC)cc1)C2=O,-38.8% (active),-8.68% (active),-6.26% (active),3.79% (active),-3.91% (active),-35.3% (active),-19.5% (active),-18.4% (active),3.11% (active),-54% (active),-83.7% (active),0.821% (active),-97.4% (active),-6.3% (active),-32.7% (active),-22.4% (active),-62.5% (active),-80.7% (active),-77% (active),-84.6% (active)
O=C(/C=C/c1cccs1)c1ccc(Cl)nc1,102%,107%,99.3%,94.9%,106%,105%,82%,98.6%,93.7%,108%,106%,97.1%,95.7%,116%,119%,102%,101%,101%,100%,101%
COc1ccc2cc(C(=O)c3coc4ccc(O)cc34)ccc2c1,96%,104%,95.8%,94.9%,105%,95.4%,72.9%,92.8%,94.1%,101%,99.6%,81.6%,92.1%,95%,115%,90.1%,105%,93.7%,103%,108%
Cc1ccc2c3c(c(=O)[nH]c2c1)C1(C(C#N)=C(N)O3)c2cc(Br)ccc2-c2ccc(Br)cc21,6.8% (active),-17% (active),16.5%,-27.5% (active),-56.5% (active),-10.8% (active),-8.2% (active),-42.4% (active),-19.5% (active),-51.8% (active),-7.81% (active),18.8%,-47.9% (active),-33.9% (active),-63.6% (active),-26.9% (active),-68.7% (active),-51% (active),71.2%,50.6%
CCNc1nc(-c2ccc(Cl)c(OC)c2)c(-c2ccnc(NCCCNS(=O)(=O)c3ccc(Cl)cc3)n2)s1,83.7%,72.2%,101%,61.7%,63.7%,20.9%,28.9%,44.9%,54.3%,11.7%,74.3%,32.3%,7.63% (active),50.9%,70.2%,60.4%,70.3%,86.6%,29.2%,23%
OB(O)c1cccc(-c2nc3ccc4[nH]ncc4c3c3c2CCCC3)c1,73%,81.6%,45%,42.3%,32.6%,47.6%,62.9%,41.8%,41.4%,41.7%,50.3%,52.6%,120%,26.1%,13.6%,37.9%,71.6%,20.9%,103%,64.8%
C=CCn1c(SCC(=O)NCc2cc(C)c(O)c(C)c2)nc2ccc(Cl)cc2c1=O,101%,87.2%,97%,101%,107%,82.2%,94.1%,106%,92.5%,116%,105%,58.6%,98.8%,111%,98.6%,99.2%,91.1%,101%,102%,115%
Clc1ccc(CNc2c3ccccc3nc3ccccc23)cc1,53%,75.5%,54.1%,53%,16.4%,25.5%,66.5%,39.3%,35.3%,8.58% (active),54.8%,4.34% (active),39.6%,54.8%,29.7%,67.9%,59.6%,30.3%,76.1%,53.3%
OCCCC1CCN(C(Cc2ccccc2)c2ccccc2)CC1 (stereo not given),102%,102%,93.7%,87.2%,106%,80.6%,43.9%,73.3%,82.5%,79.9%,103%,113%,93.8%,97.8%,111%,90.6%,98.7%,85.6%,96.4%,88.8%
O=C(Cn1c(-c2ccc([N+](=O)[O-])cc2)nc2ccccc21)NNC(=O)c1cccnc1,83.4%,60.3%,88.6%,95.2%,76.2%,38%,54.7%,91.1%,93%,92.6%,90.3%,63.4%,105%,92.4%,98.7%,89.2%,83.4%,88.9%,86.7%,91%
CS(=O)(=O)Nc1cc(-c2ccc3ncnc(Nc4c(Cl)ccc5c4OCO5)c3c2)cnc1Cl,0.217% (active),12.7%,-39% (active),9.21% (active),7.13% (active),-10.5% (active),-13.8% (active),-13.7% (active),0.785% (active),-45% (active),6.12% (active),13.6%,-29% (active),1.01% (active),-45.8% (active),-21.5% (active),-29.8% (active),-36.9% (active),-3.47% (active),-9.85% (active)
CCCCN1C(=O)/C(=c2\sc3n(c2=O)C2C(NN=3)N(CC)C(=O)N2CC)c2ccccc21 (stereo not given),25%,51.1%,52.9%,18%,3.01% (active),26.8%,-15.2% (active),7.06% (active),22.1%,1.59% (active),8.48% (active),5.85% (active),36.4%,8.32% (active),-29.5% (active),42.5%,2.37% (active),-40.4% (active),-9.63% (active),6.24% (active)
COc1ccc(/C=C2\COc3ccc(O)cc3C2=O)c(OC)c1OC,89.5%,99%,95.8%,80.9%,84.8%,102%,55.6%,92.4%,87.7%,102%,46.2%,17.7%,78.2%,82.9%,111%,93.4%,98.3%,81.6%,97.2%,86%
